Consider two molecules from the supplement of paper PMC8728848.

This excerpt belongs to a sample that is enriched for the strongest signals.

What all share (test): glycan array binding signal (z-score within array); higher = stronger binding
Common to all, as to conditions: glycan notation: IUPAC condensed, linker removed

In one experiment the target is Fuc(a1-2)Gal(b1-3)GalNAc. Put shortly:
(§1)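 Negative Z-scores can be read as non-binding. The Z-score is calculated within each array and then averaged across arrays of one protein sequence at different concentrations or buffers and across linkers. Arrays, 3228 in all, were curated from the Consortium for Functional Glycomics database and kept only where the protein sequence was available.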

Experiment [1] addresses Fuc(a1-2)Gal(b1-3)GalNAc(b1-3)Gal. Put shortly:
as §1

The target in experiment [2] is Fuc(a1-2)Gal(b1-3)GlcNAc(b1-3)Gal(b1-4)Glc. Put shortly:
as §1

A further experiment concerns the target Fuc(a1-2)Gal(b1-4)Glc. Put shortly:
as §1

Experiment [3] concerns the target Fuc(a1-2)[GalNAc(a1-3)]Gal(b1-4)Glc. Put shortly:
as §1

For another experiment, the target named is Fuc(a1-3)GlcNAc. Put shortly: as §1
Experiment [4] addresses Fuc(a1-3)[Gal3S(b1-4)]Glc6S. Put shortly:
as §1

Another experiment has as its target Gal(a1-3)Gal. Put shortly: as §1
Experiment [5] concerns the target Gal(a1-4)Gal(b1-4)GlcNAc(b1-2)Man(a1-3)[Gal(a1-4)Gal(b1-4)GlcNAc(b1-2)Man(a1-6)]Man(b1-4)GlcNAc(b1-4)GlcNAc. Put shortly:
as §1

Experiment [6] concerns the target Gal(a1-4)Gal(b1-4)GlcNAc(b1-3)Gal(b1-4)Glc. Put shortly:
as §1

For another experiment, the target named is Gal(b1-3)GlcNAc. Put shortly:
as §1

The target of experiment [7] is Gal(b1-3)GlcNAc(b1-3)Gal(b1-4)Glc. Put shortly:
as §1

The target in experiment [8] is Gal(b1-3)[Fuc(a1-4)]GlcNAc. Put shortly:
as §1

The target of experiment [9] is Gal(b1-3)[Fuc(a1-4)]GlcNAc(b1-3)Gal(b1-4)[Fuc(a1-3)]GlcNAc. Put shortly:
as §1

The target in experiment [10] is Gal(b1-3)[Neu5Ac(b2-6)]GalNAc. Put shortly:
as §1

The target of experiment [11] is Gal(b1-4)GlcNAc(b1-2)Man(a1-6)[GlcNAc(b1-2)Man(a1-3)]Man(b1-4)GlcNAc(b1-4)GlcNAc. Put shortly: as §1
Experiment [12] has as its target Gal(b1-4)GlcNAc(b1-6)Gal(b1-4)GlcNAc. Put shortly:
as §1

Experiment [13] addresses Gal(b1-4)GlcNAc(b1-6)GalNAc. Put shortly:
as §1

A further experiment addresses Gal3S(b1-4)Glc. Put shortly:
as §1

The next experiment deals with Gal3S6S(b1-4)GlcNAc6S. Put shortly:
as §1

For another experiment, the target named is Gal6S(b1-4)Glc. Put shortly:
as §1

The target in experiment [14] is GalNAc(b1-3)Gal(a1-4)Gal(b1-4)GlcNAc. Put shortly:
as §1

Another experiment has as its target Glc(a1-6)Glc(a1-6)Glc. Put shortly: as §1
For another experiment, the target named is Glc(b1-4)Glc. Put shortly:
as §1

The target of experiment [15] is GlcNAc(b1-3)[GlcNAc(b1-4)][GlcNAc(b1-6)]GlcNAc. Put shortly:
as §1

A further experiment concerns the target Kdn(a2-3)Gal(b1-3)GalNAc. Put shortly: as §1
Experiment [16] concerns the target Man(a1-2)Man(a1-2)Man(a1-3)Man. Put shortly:
as §1

Experiment [17] concerns the target Man(a1-3)[Man(a1-6)]Man(a1-6)[Man(a1-3)]Man(b1-4)GlcNAc(b1-4)GlcNAc. Put shortly: as §1
In experiment [18] the target is Neu5Ac(a2-3)Gal(b1-3)GlcNAc(b1-3)GalNAc. Put shortly: as §1
Experiment [19] addresses Neu5Ac(a2-3)Gal(b1-4)GlcNAc(b1-3)Gal(b1-4)GlcNAc(b1-3)Gal(b1-4)GlcNAc. Put shortly: as §1
In experiment [20] the target is Neu5Ac(a2-3)Gal(b1-4)GlcNAc(b1-3)Gal(b1-4)[Fuc(a1-3)]GlcNAc. Put shortly:
as §1

Experiment [21] concerns the target Neu5Ac(a2-3)Gal(b1-4)[Fuc(a1-3)]GlcNAc(b1-3)GalNAc. Put shortly:
as §1

Experiment [22] has as its target Neu5Ac(a2-6)Gal(b1-4)GlcNAc(b1-2)Man(a1-3)[Gal(b1-4)GlcNAc(b1-2)Man(a1-6)]Man(b1-4)GlcNAc(b1-4)GlcNAc. Put shortly: as §1
The target in experiment [23] is Neu5Ac(a2-6)Gal(b1-4)GlcNAc(b1-2)Man(a1-6)[GlcNAc(b1-2)Man(a1-3)]Man(b1-4)GlcNAc(b1-4)GlcNAc. Put shortly:
as §1

Experiment [24] deals with Neu5Ac(a2-6)GlcNAc(b1-4)GlcNAc. Put shortly: as §1
In experiment [25] the target is Neu5Ac9Ac(a2-6)Gal(b1-4)GlcNAc. Put shortly: as §1
For experiment [26], the target named is Neu5Ac(a2-3)Gal(b1-4)[Fuc(a1-3)]GlcNAc(b1-6)[Gal(b1-3)]GalNAc. Put shortly:
as §1

In experiment [27] the target is Neu5Ac(a2-3)Gal(b1-4)[Fuc(a1-3)]GlcNAc(b1-6)[Neu5Ac(a2-3)Gal(b1-3)]GalNAc. Put shortly: as §1
Experiment [28] addresses Neu5Ac(a2-3)GalNAc(b1-4)GlcNAc. Put shortly:
as §1

The target in experiment [29] is Neu5Ac(a2-3)[Neu5Ac(a2-6)]GalNAc. Put shortly: as §1
In experiment [30] the target is Neu5Ac(a2-6)Gal(b1-4)GlcNAc. Put shortly: as §1
Experiment [31] addresses Neu5Ac(a2-6)Gal(b1-4)GlcNAc(b1-3)Gal(b1-4)GlcNAc(b1-3)Gal(b1-4)GlcNAc. Put shortly: as §1
For experiment [32], the target named is Neu5Ac(a2-8)Neu5Ac(a2-3)[GalNAc(b1-4)]Gal(b1-4)Glc. Put shortly: as §1
For experiment [33], the target named is Neu5Gc(a2-6)Gal(b1-4)GlcNAc. Put shortly: as §1

B1: SBD (Rhizopus oryzae), P07683 (protein)
chain: ASIPSSASVQLDSYNYDGSTFSGKIYVKNIAYSKKVTVVYADGSDNWNNNGNIIAASFSGPISGSNYEYWTFSASVKGIKEFYIKYEVSGKTYYDNNNSANYQVS
As to B1, the “glycan array binding signal (z-score)” value is 0.019 with Fuc(a1-2)Gal(b1-3)GalNAc; 2.93 in experiment [1]; 2.1 in experiment [2]; -0.623 with Fuc(a1-2)Gal(b1-4)Glc; -0.2 in experiment [3]; 0.165 with Fuc(a1-3)GlcNAc. In addition, the “glycan array binding signal (z-score)” value in experiment [4] is 0.589; in the experiment with Gal(a1-3)Gal, -0.697; in experiment [5], 2.59; in experiment [6] it was 0.2; with Gal(b1-3)GlcNAc, 0.042; in [7], 2.02. The “glycan array binding signal (z-score)” value is -0.029 in [8]; 0.121 in experiment [9]; -0.657 in experiment [10]; -0.081 in experiment [11]; 0.47 in experiment [12]; -0.13 in [13]. Besides, the “glycan array binding signal (z-score)” value with Gal3S(b1-4)Glc is 0.207; in the experiment with Gal3S6S(b1-4)GlcNAc6S, 0.19; with Gal6S(b1-4)Glc, -0.476; in experiment [14], -0.155; with Glc(a1-6)Glc(a1-6)Glc, -0.213; with Glc(b1-4)Glc, -0.436. Besides, the “glycan array binding signal (z-score)” value was -0.005 in [15]; 0.62 with Kdn(a2-3)Gal(b1-3)GalNAc; 5.61 in experiment [16]; -0.313 in [17]; 2 in experiment [18]; -0.668 in experiment [19]. Moreover, the “glycan array binding signal (z-score)” value in [20] was -0.067; in [21], 3.37; in [22], -0.457; in [23], 0.349; in [24], 0.158; in [25], -0.195.

B2: SAG3 (Toxoplasma gondii), Q9BJ39 (protein)
chain: MQLWRRRAAGPASLGRQSLPLGCFFAAFGLCVLSAILGTGERGLFVAAGNSRRKITYFGTLTQKAPNWYRCSSTRAKEEVVGHVTLNKEHPDMTIECVDDGLGGEFLPLEGARSSYPRVCHIDAKDQDDCERNRGFLTDYIPGAKQYWYKIEKVEQNGEQSVLYKFTVPWILLPPAKQRYKVGCRYPNHEYCFVEVTVEPTPPMVEGKRVTCGYSESGPVNLEVDLSKNANFIEIRCGEQHHPQPSTYTLQYCSGDSVDPQKCSPQSLTNIFYDYSSSWWKGKLNGPDGATLTIPPGGFPEEDKSFLVGCSLTVDGPPFCNVKVRVAGNPRKWERGGGGHPGSGGLQPGTDGETQAGTGSSAGASSRMASVALAFLLGLLVHVAA
As for B2, the “glycan array binding signal (z-score)” value in [21] is 16; in experiment [26] it was 3.05; in experiment [27] it was 2.02; in experiment [28] it was -0.469; in experiment [29] it was -0.226; in experiment [30], -0.372. Moreover, the “glycan array binding signal (z-score)” value in [31] was -0.049; in experiment [32], 2.27; in experiment [25] it was 0.292; in [33], -0.387.
